PubChem BioAssay (Tox21)
Activity calls are given as the source filed them. Unless noted, calls follow the shape of the dose curve; as a rule, active = well fitted curve in the direction sought with a large enough effect in the repeat runs; inconclusive = weak or mixed curves; inactive = no such curve, though single readings can be large; an effect the other way counts as inactive or inconclusive.

How the values were obtained:
[1] = qHTS assay for small molecule agonists of the p53 signaling pathway (AID 651631; calls by dose curve; also: nearly all actives have a fitted effect of over 15% in size)
How it was run: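 HCT-116 p53RE-bla reporter line, 16 h compound treatment at 37 °C, then fluorescence after 2 h with B/G FRET substrate.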

[2] = qHTS assay for small molecules that induce genotoxicity in human embryonic kidney cells expressing luciferase-tagged ATAD5 (AID 651632); also: nearly all actives have a fitted effect of over 15% in size
How it was run: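 HEK293T cells carrying a luciferase reporter tagged to ATAD5 were exposed to compound or DMSO vehicle for 16 hr at 37C, 5% CO2. Amplite was added, and after 30 min at room temperature luciferase activity was read as a marker of ATAD5 induction.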

[3] = qHTS assay for small molecule agonists of the p53 signaling pathway - cell viability (AID 651633; calls by dose curve;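 also: p53RE-bla HCT reporter cells with a stable beta-lactamase p53 reporter; series mostly up to about 83 µM; nearly all actives have a fitted effect of over 30% in size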)
How it was run: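 p53RE-bla cells were treated with compound for 16 hours at 37 C. Cytotoxicity was then measured as CellTiter-Glo luminescence after 30 min at room temperature.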

[4] = qHTS assay for small molecules that induce genotoxicity in human embryonic kidney cells expressing luciferase-tagged ATAD5 - cell viability (AID 651634; calls by dose curve; also: nearly all actives have a fitted effect of over 25% in size)
How it was run: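 HEK293T cells expressing luciferase-tagged ATAD5 were exposed to compound or DMSO for 15.5 hr at 37C, 5% CO2. Viability was then read as live-cell protease activity by CellTiter-Fluor fluorescence after 30 min at 37C.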

[5] = qHTS assay for small molecule disruptors of the mitochondrial membrane potential - cell viability (AID 720634; calls by dose curve;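 also: human HepG2 liver cancer cells; series mostly up to about 83 µM; nearly all actives have a fitted effect of over 20% in size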)
How it was run: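 HepG2 cells seeded overnight at 37 C, then exposed to compound or DMSO for 1 hr at 37 C, 5% CO2. m-MPI dye added, then CellTiter-Glo for 30 min at room temperature; viability read as ATP luminescence.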

[6] = qHTS assay for small molecule disruptors of the mitochondrial membrane potential (AID 720635)
How it was run: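 HepG2 cells exposed to compound 1 hr at 37C, then Mito-MPS dye 30 min. Ratio read of aggregate (540/590 nm) versus monomer (490/535 nm) fluorescence.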

[7] = qHTS assay to test for compound auto fluorescence at 590 nm (red) in HepG2 cells (AID 720674)
How it was run: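 Fluorescence at 590 nm emission following 540 nm excitation was recorded from HepG2 wells one hour after compound transfer, with DMSO-only wells as vehicle and Rose Bengal sodium equivalency as the scale.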

[8] = qHTS assay to test for compound auto fluorescence at 535 nm (green) in HepG2 cells (AID 720675)
[9] = qHTS assay to test for compound auto fluorescence at 460 nm (blue) in HEK293 cells (AID 720678)
How it was run: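 Auto fluorescence in the blue band was quantified as triamterene equivalency. HEK293 cells were seeded at 2,000/well, dosed after a 4-5 hr attachment, and kept overnight at 37C before the 405/460 nm reading.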

[10] = qHTS assay to test for compound auto fluorescence at 590 nm (red) in HEK293 cells (AID 720679)
How it was run: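 Autofluorescence equivalency to Rose Bengal sodium, 540/590nm, in HEK293 cells exposed overnight to 23 nL compound per well.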

[11] = qHTS assay to test for compound auto fluorescence at 535 nm (green) in HEK293 cell free culture (AID 720682)
How it was run: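 Steps: dispense DMEM/10% FBS into empty wells; pin in compound or DMSO; measure fluorescence at 485/535 nm. Values are fluorescein equivalents.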

[12] = qHTS assay to test for compound auto fluorescence at 590 nm (red) in HEK293 cell free culture (AID 720683)
How it was run: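 Cell-free wells of DMEM with 10% FBS received compound, and intrinsic fluorescence was read at excitation/emission 540/590 nm. Values expressed as equivalence to Rose Bengal sodium.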

[13] = qHTS assay to test for compound auto fluorescence at 590 nm (red) in HepG2 cell free culture (AID 720684)
How it was run: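 Compounds are added to culture medium (MEM, 10% FBS) lacking cells, then fluorescence is read at excitation 540 nm, emission 590 nm, with Rose Bengal sodium as the equivalency standard.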

[14] = qHTS assay to test for compound auto fluorescence at 460 nm (blue) in HepG2 cell free culture (AID 720685)
How it was run: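 Compound (23 nL) or DMSO pinned into cell-free MEM with 10% FBS; blue fluorescence read at 405/460 nm excitation/emission, expressed as auto-fluorescence equivalency to triamterene.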

[15] = qHTS assay to test for compound auto fluorescence at 535 nm (green) in HepG2 cell free culture (AID 720686)
[16] = qHTS assay to test for compound auto fluorescence at 460 nm (blue) in HepG2 cells (AID 720687)
How it was run: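 HepG2 cells in MEM with 10% FBS, attached overnight at 37 C, were exposed to compound or DMSO for 1 hr at 37 C, 5% CO2. Blue fluorescence was read at 405/460 nm, with triamterene as reference fluorophore.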

[17] = qHTS assay to test for compound auto fluorescence at 535 nm (green) in HEK293 cells (AID 720680)
[18] = qHTS assay to test for compound auto fluorescence at 460 nm (blue) in HEK293 cell free culture (AID 720681)
How it was run: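 Compounds were added to cell-free DMEM with 10% FBS and fluorescence read directly. The blue channel used 405 nm excitation and 460 nm emission, with triamterene as the reference fluorophore.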

[19] = target: Glucocorticoid receptor (Homo sapiens) (UniProt P04150); test: qHTS assay to identify small molecule agonists of the glucocorticoid receptor (GR) signaling pathway (AID 720691; active = well fitted activation curve with a large enough effect in the signal ratio in the repeat runs, not every such curve was filed as active; inconclusive = weak or mixed curves, or effect the other way; inactive = no such curve, though single readings can be large or run the other way; the % refers to the signal ratio; also: potency is read from the fitted curve at half-maximal effect)
Chain of Glucocorticoid receptor (Homo sapiens) (P04150 whole entry, looked up): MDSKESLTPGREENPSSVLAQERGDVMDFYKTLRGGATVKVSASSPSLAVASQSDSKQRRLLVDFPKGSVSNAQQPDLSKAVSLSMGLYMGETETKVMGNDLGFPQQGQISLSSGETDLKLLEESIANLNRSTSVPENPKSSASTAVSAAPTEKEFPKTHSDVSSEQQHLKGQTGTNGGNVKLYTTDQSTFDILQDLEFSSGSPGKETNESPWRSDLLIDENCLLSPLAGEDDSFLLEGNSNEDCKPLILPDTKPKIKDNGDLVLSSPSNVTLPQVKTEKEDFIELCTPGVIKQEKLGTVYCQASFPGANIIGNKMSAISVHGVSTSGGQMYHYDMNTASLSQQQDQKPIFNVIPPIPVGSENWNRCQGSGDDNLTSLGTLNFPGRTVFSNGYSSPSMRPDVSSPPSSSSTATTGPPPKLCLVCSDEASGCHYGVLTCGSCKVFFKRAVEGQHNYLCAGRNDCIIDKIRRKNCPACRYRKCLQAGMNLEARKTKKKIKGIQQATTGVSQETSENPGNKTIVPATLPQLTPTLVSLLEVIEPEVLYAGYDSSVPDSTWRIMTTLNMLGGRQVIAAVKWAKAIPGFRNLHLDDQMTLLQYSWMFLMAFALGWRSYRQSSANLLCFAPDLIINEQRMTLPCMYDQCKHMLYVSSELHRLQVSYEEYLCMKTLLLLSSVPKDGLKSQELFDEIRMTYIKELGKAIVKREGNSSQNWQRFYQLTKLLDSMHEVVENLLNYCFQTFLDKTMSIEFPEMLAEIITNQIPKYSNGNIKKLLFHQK
How it was run: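 GR-bla HeLa cells (beta-lactamase reporter under glucocorticoid response element) were plated 4 h at 37 C/5% CO2, given compounds in DMSO, and incubated 18 h at 37 C. LiveBLAzer B/G FRET substrate was added for 2 h at room temperature, then fluorescence intensity read.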

[20] = target: Glucocorticoid receptor (Homo sapiens) (UniProt P04150); test: qHTS assay to identify small molecule antagonists of the glucocorticoid receptor (GR) signaling pathway (AID 720692; active = well fitted inhibition curve with a large enough effect in the signal ratio in the repeat runs, not every such curve was filed as active; inconclusive = weak or mixed curves, or effect the other way; inactive = no such curve, though single readings can be large or run the other way; the % refers to the signal ratio)
How it was run: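 GR-bla HeLa cells (beta-lactamase reporter under glucocorticoid response element) were pre-plated 4 h at 37 C, treated with compounds plus 5 nM dexamethasone (final) for 18 h, then read by LiveBLAzer B/G FRET fluorescence after 2 h.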

Measured: Potency

COc1cccc(Br)c1
not listed: [17] | [18] | [19] | [20]
inactive: all other assays above

CCCCCCCCCCCCCCCCCCOCC(O)CO (stereo not given)
active: [19] 952 nM [inconclusive]
not listed: [20]
inactive: all other assays above

Cc1cc(C)c(NC(=O)CN(CC(=O)O)CC(=O)O)c(C)c1Br
not listed: [20]
inactive: all other assays above

CCCCC1CCCCC(=O)O1 (stereo not given)
not listed: [18]
inactive: all other assays above

CC(C)(C)OC(=O)N1C[C@@H](F)C[C@H]1C(=O)O
not listed: [13]
inactive: all other assays above

NC(=O)c1ncn([C@@H]2O[C@H](CO)[C@@H](O)[C@H]2O)c1N
not listed: [19] | [20]
inactive: all other assays above

Nc1nc2c(ncn2CCC(CO)CO)c(=O)[nH]1
inactive: all assays above
